Screens as filed in PubChem BioAssay.
NPC1 promoter act: qHTS Assay for NPC1 Promoter Activators | Potency, µM (series often up to 9.22 µM), for the others: at the top dose activation, hits mostly activators | AID 485313, 2010 | Huh7 NPC1 promoter luciferase reporter, 24 h | hit rate 2.4% among 320,000; note: % of control where 0% means no effect; nearly all actives have a fitted effect of over 60% in size
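Quantitative HTS used a cell-based reporter: Huh7 cells stably bearing the NPC1 promoter upstream of luciferase were treated with compounds for 24 h, and promoter activation was read as luminescence.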
ELG1 genotoxic: qHTS screen for small molecules that induce genotoxicity in human embryonic kidney (HEK293T) cells expressing luciferase-tagged ELG1; HEK293T ELG1-luciferase reporter, luminescence, 16 h; hit rate 1.3% among 330,000; AID 504466, 2011; Potency, µM (titrated, usually from 46 µM), without a hit: at the top dose activity change, positive = activation, most hits filed as activators; note: % of control where 0% means no effect; nearly all actives have a fitted effect of over 60% in size
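Reporter readout depends on ELG1 protein level, which increases with genetic stress. After 16 hr compound exposure at 37 °C, luciferase activity was quantified using ONE-Glo.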
Rab9 prom act: qHTS Assay for Rab9 Promoter Activators. Huh7 Rab9 promoter-luciferase reporter, luminescence, 24 h. AID 485297, 2010. Potency, µM (titrated, usually from 9.22 µM), inactives show top-dose activation, negative = inhibition, usual class: activators. hit rate 2.8% among 320,000; note: % of control where 0% means no effect; nearly all actives have a fitted effect of over 60% in size
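Luciferase signal after 10 min detection reagent at ambient indicates Rab9 promoter upregulation; stably transfected Huh7 cells were treated 24 h with compound in DMSO at 37 °C, 5% CO2.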
FLuc modulator: qHTS profiling assay for firefly luciferase inhibitor/activator using purifed enzyme and Km concentrations of substrates (counterscreen for miR-21 project); Luciferin 4-monooxygenase (Photinus pyralis), P08659; purified FLuc, Km substrates, luminescence inhibition; Potency, µM (highest dose often 57.5 µM), for inactives: at the top dose activity change, negative = inhibition, hits mostly inhibitors; hit rate 6.9% among 360,000;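 note: plate controls were vehicle for no effect and reference inhibitor for full effect; nearly all actives have a fitted effect of over 55% in size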
Target sequence (P08659 whole entry, looked up): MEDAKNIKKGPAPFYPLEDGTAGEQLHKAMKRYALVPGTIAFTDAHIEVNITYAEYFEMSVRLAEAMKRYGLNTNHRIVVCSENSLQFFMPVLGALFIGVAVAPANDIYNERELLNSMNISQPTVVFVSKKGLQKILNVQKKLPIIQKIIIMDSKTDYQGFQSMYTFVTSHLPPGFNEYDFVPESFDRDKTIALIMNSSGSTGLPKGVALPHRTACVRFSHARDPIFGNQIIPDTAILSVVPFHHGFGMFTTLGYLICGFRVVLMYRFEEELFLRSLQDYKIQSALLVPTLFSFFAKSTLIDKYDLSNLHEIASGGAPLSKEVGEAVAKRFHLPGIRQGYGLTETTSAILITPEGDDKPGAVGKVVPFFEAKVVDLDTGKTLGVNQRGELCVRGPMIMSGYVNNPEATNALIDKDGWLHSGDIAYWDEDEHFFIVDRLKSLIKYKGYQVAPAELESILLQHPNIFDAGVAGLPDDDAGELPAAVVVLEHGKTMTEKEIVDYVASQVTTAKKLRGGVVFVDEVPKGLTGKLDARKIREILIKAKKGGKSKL
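Purified P. pyralis luciferase, 10 nM final, with Km-level 10 uM D-luciferin and 10 uM ATP in 50 mM Tris acetate pH 7.5, 10 mM Mg acetate, 0.01% Tween-20, 0.05% BSA; 6-point qHTS titration about 60 µM downward; luminescence read.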
p53 reactivator: qHTS assay for re-activators of p53 using a Luc reporter; H1299 p53-A138V BP100-luciferase reporter, luminescence, 24 h; Potency, µM (doses to about 92.2 µM), without a hit: top-dose activity change, positive = activation, hits mostly activators; hit rate 0.063% among 320,000; note: % of control where 0% means no effect; nearly all actives have a fitted effect of over 45% in size
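H1299 (p53-null), stable ts p53-A138V + BP100-Luc; 1000 cells/well, Opti-MEM/10% FBS; cpd 4 pt, 1:5; 24 h, 37 deg C, 5% CO2; detection reagent 10 min RT; luminescence.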
SMN2 splice enh: qHTS Assay for Enhancers of SMN2 Splice Variant Expression. hit rate 2.8% among 210,000. Potency, µM (highest dose often 46.1 µM), for inactives: top-dose activity change, positive = activation, usual class: activators. HEK293 SMN2-luciferase splicing reporter, luminescence, 30-36 h; note: % of control where 0% means no effect; nearly all actives have a fitted effect of over 55% in size
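HEK293 cells carry an SMN2 […]–luciferase reporter in which exon 7 inclusion puts luciferase in frame. Cells were plated 10-12 h before compound addition, then incubated 30-36 h at 37C. ONE-Glo luminescence was read; sodium butyrate at 4.5 mM final served as control.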
* hit, by the source's call; [ ] = another dose, or the depositor's remark. A selection: hits, their analogues and other compounds. The true share with any hit is near 7.3%. Calls come from the whole dose curve; as a rule, active = well fitted curve in the direction sought with a large enough effect; inconclusive = small, poorly fitted or top-dose-only effect, or another doubt; inactive = no such curve, though single readings can be large; an effect the other way counts as inactive or inconclusive. Potency is the fitted concentration of half-maximal effect.

What do the screens show for `Cc1ccc(-c2nnc(Cc3ccc([N+](=O)[O-])cc3)o2)cc1`?
NPC1 promoter act: inconclusive; ELG1 genotoxic: inconclusive; Rab9 prom act: 2.2µM*; FLuc modulator: -2%; p53 reactivator: 9%

What do the screens show for `CCOC(=O)C1CCCN(c2ncnc3c2cnn3-c2ccc(OC)cc2)C1` (stereo not drawn)?
NPC1 promoter act: inconclusive; ELG1 genotoxic: 5.2µM*; Rab9 prom act: inconclusive; FLuc modulator: inconclusive; p53 reactivator: inconclusive; SMN2 splice enh: 11µM*

What do the screens show for `CCn1cc(/C=N\NC(=O)c2csc3ccccc23)c(C)n1`?
NPC1 promoter act: 1%; ELG1 genotoxic: 29%; Rab9 prom act: 9%; FLuc modulator: inconclusive; p53 reactivator: 6%; SMN2 splice enh: -11%

What do the screens show for `CCn1c(C)csc1=NC(=O)c1ccccc1O`?
NPC1 promoter act: 2.8µM*; ELG1 genotoxic: inconclusive; Rab9 prom act: 2.8µM*; FLuc modulator: 13µM*; p53 reactivator: 6%; SMN2 splice enh: -9%

Results for CC(C)n1cnc2cc(NC(=O)c3ccco3)ccc21 ?
NPC1 promoter act: 1.1µM*; ELG1 genotoxic: inconclusive; Rab9 prom act: 1.8µM*; FLuc modulator: 11µM*; p53 reactivator: inconclusive

Results for Cc1ccccc1OCCN1C(=O)c2ccccc2C1=O ?
NPC1 promoter act: inconclusive; ELG1 genotoxic: inconclusive; Rab9 prom act: inconclusive; FLuc modulator: 19µM*; p53 reactivator: inconclusive; SMN2 splice enh: 10%

What do the screens show for `C=CCOc1c(OC)cc(/C=N/Nc2cccc(C(=O)O)c2)c(Br)c1Br`?
NPC1 promoter act: 2.5µM*; ELG1 genotoxic: inconclusive; Rab9 prom act: 3.2µM*; FLuc modulator: inconclusive; p53 reactivator: inconclusive; SMN2 splice enh: 14µM*

Results for Cc1noc(C)c1C(=O)N1CCC2(CCCN(C(=O)NC(C)C)C2)CC1 ?
SMN2 splice enh: -3%

Results for COc1cc(OC)cc(C(=O)N[C@H](C(=O)OCc2cc(=O)oc3cc(C)ccc23)C(C)C)c1 ?
NPC1 promoter act: -4%; ELG1 genotoxic: -2%; Rab9 prom act: -1%; FLuc modulator: 8.5µM*; p53 reactivator: -2%; SMN2 splice enh: -4%

Results for C/C(=N\NS(=O)(=O)c1ccc(C)c([N+](=O)[O-])c1)c1cc2ccccc2o1 ?
NPC1 promoter act: -3%; ELG1 genotoxic: -2%; Rab9 prom act: 0%; FLuc modulator: -10%; p53 reactivator: -2%; SMN2 splice enh: 0%

What do the screens show for `CN(C)c1ccc(/C(=N\O)c2ccccc2)cc1`?
NPC1 promoter act: 27%; ELG1 genotoxic: 23%; Rab9 prom act: 14%; FLuc modulator: inconclusive; p53 reactivator: inconclusive; SMN2 splice enh: 21%

Results for CSc1nc(N)n2nc(C(C)(C)C)cc2n1 ?
NPC1 promoter act: 9%; ELG1 genotoxic: 6%; Rab9 prom act: -1%; FLuc modulator: 17µM*; p53 reactivator: -5%

How did NNC(=O)c1cn2ccccc2n1 do in these assays?
NPC1 promoter act: 3%; ELG1 genotoxic: 4%; Rab9 prom act: 3%; FLuc modulator: -8%; p53 reactivator: 1%; SMN2 splice enh: 2%

How did CCc1cc2c(cc3c(=O)n(CCCC(=O)NCc4cccc(Cl)c4)ncn32)s1 do in these assays?
FLuc modulator: -14%; SMN2 splice enh: 5%

How did CCN(CCO)C[C@H]1CCC[C@H]2CCCC[C@@H]21 do in these assays?
SMN2 splice enh: -7%[9.22 µM]

Results for CN1CCOc2ccc(S(=O)(=O)N3CCN(S(=O)(=O)c4c(F)cccc4F)CC3)cc21 ?
NPC1 promoter act: inconclusive; Rab9 prom act: inconclusive; FLuc modulator: 21µM*

Results for CC(C)(C)c1ccc(OCC(=O)NNC(=S)NC(=O)c2ccccc2[N+](=O)[O-])c(Br)c1 ?
NPC1 promoter act: 1%; ELG1 genotoxic: 4%; Rab9 prom act: -2%; FLuc modulator: 27µM*; p53 reactivator: 0%

How did CCOC(=O)C1=NN(c2ccccc2)C(=O)/C1=C\c1ccc(N(C)C)cc1 do in these assays?
NPC1 promoter act: -1%; ELG1 genotoxic: 14%; Rab9 prom act: -5%; FLuc modulator: -5%; p53 reactivator: 0%; SMN2 splice enh: -1%

What do the screens show for `O=C1NC[C@H](c2ccccc2)N1`?
SMN2 splice enh: 7%

How did O=C(O)c1cccc(NC(=S)NC(=O)c2ccc3ccccc3c2)c1 do in these assays?
NPC1 promoter act: inconclusive; ELG1 genotoxic: inconclusive; Rab9 prom act: inconclusive; FLuc modulator: 1.3µM*; p53 reactivator: -6%

Results for COc1ccc(Cc2nc(-c3ccccc3)no2)cc1 ?
NPC1 promoter act: inconclusive; ELG1 genotoxic: 16µM*; Rab9 prom act: inconclusive; FLuc modulator: 15µM*; p53 reactivator: 21%; SMN2 splice enh: inconclusive

What do the screens show for `COC(=O)c1c(NC(=O)CN2CCOCC2)sc2c1CCC(C)C2` (stereo not drawn)?
NPC1 promoter act: 8%; ELG1 genotoxic: 19%; Rab9 prom act: 23%; FLuc modulator: 12µM*; p53 reactivator: 20%; SMN2 splice enh: -5%

What do the screens show for `CC(=O)Oc1ccc2nc(-c3cccs3)oc(=O)c2c1`?
NPC1 promoter act: -2%; ELG1 genotoxic: 2%; Rab9 prom act: -3%; FLuc modulator: inconclusive; p53 reactivator: -3%; SMN2 splice enh: -11%

Results for OCc1cn(-c2ccccc2)nc1-c1ccc(Br)cc1 ?
NPC1 promoter act: inconclusive; ELG1 genotoxic: inconclusive; Rab9 prom act: inconclusive; FLuc modulator: 17µM*

What do the screens show for `CCc1ccc(C(=O)COC(=O)c2cncc(Br)c2)cc1`?
NPC1 promoter act: -4%; ELG1 genotoxic: -5%; Rab9 prom act: -7%; FLuc modulator: 15µM*; p53 reactivator: 1%; SMN2 splice enh: -19%

Results for CCC(C)c1ccc(NC(=O)N2CCOCC2)cc1 (stereo not drawn) ?
NPC1 promoter act: 2.5µM*; ELG1 genotoxic: inconclusive; Rab9 prom act: 2.5µM*; FLuc modulator: 15µM*; p53 reactivator: -3%

What do the screens show for `CCN(CC)CCCn1c(-c2ccccc2)nc2c(N3CCOCC3)nc(C)nc21`?
SMN2 splice enh: -8%
